Many of the other results were omitted from the sample, so hits are more common in it than they were.
Cruzain Triton = blocks cruzain activity in presence of Triton detergent; Potency, µM, for inactives: max response, negative = inhibition, usual class: inhibitors; actives 0.43% (n = 200,000); purified cruzain, Z-FR-AMC fluorescence, 0.01% Triton;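 further: plate controls were neutral wells for no effect and buffer without enzyme for full effect; nearly all actives have a fitted effect of over 40% in size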
Target sequence (P25779 123-467 limits assumed): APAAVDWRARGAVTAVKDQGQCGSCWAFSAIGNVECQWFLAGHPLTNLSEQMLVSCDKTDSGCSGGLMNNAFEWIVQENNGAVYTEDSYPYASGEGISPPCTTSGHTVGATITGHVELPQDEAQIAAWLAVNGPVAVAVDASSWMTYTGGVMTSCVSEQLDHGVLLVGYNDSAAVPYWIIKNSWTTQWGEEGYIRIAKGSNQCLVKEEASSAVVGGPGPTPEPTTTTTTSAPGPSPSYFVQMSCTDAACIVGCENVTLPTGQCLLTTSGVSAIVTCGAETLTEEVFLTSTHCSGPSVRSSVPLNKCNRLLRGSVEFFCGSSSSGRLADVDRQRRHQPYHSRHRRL
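Cruzain (1.5 nM) preincubated 15 min at RT with compound in 100 mM sodium acetate pH 5.5, 5 mM DTT, 0.01% Triton X-100. Reaction started with 2 uM Z-FR-AMC; AMC fluorescence (ex 360/em 450 nm) change over 60 s gave rate.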
NS1 inh = influenza NS1 inhibition. actives 0.4% (n = 270,000). Potency, µM (titrated, usually from 46.1 µM), for inactives: at the highest dose activity, positive = more growth. AID 2326; calls by dose curve; further: actives are rising curves; nearly all actives have a fitted effect of over 50% in size
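OD600 was taken as the measure of yeast growth restored by compound in an NS1-expressing S. cerevisiae strain. Cells had been washed out of glucose medium and diluted 1:100 into galactose -URA medium, pH 6.0.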
Cruzain noTriton = blocks cruzain activity in detergent-free assay; P25779; purified cruzain, Z-FR-AMC fluorescence, no detergent; Potency, µM, for the others: max response, negative = inhibition, actives largely listed as inhibitors; actives 2.3% (n = 200,000);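 further: plate controls were enzyme without inhibitor for no effect and buffer without enzyme for full effect; nearly all actives have a fitted effect of over 40% in size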
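Detergent-free condition (0.00005% Triton X-100) in acetate buffer pH 5.5 with DTT. 1.5 nM enzyme and compound were pre-mixed 15 min, then 2 uM Z-FR-AMC substrate added; reaction progress from fluorescence change between first and third reads (60 s).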
Numbers without * were called inactive; ? = inconclusive; nt = no result given. Unless noted, the call rests on the fitted dose curve; in most records, active means well fitted curve in the direction sought with a large enough effect; inconclusive means small, poorly fitted or top-dose-only effect, or another doubt; inactive means no such curve, though single readings can be large; an effect the other way counts as inactive or inconclusive. Potency means the concentration at half of the fitted maximal effect.

SMILES | Cruzain Triton | NS1 inh | Cruzain noTriton
COc1cc(CNC(C)C)ccc1OCC(=O)Nc1cccc2ccccc12 | nt | 4.1% | nt
CCn1c(=NC(=O)c2ccco2)sc2cccc(F)c21 | -14.5% | -12.6% | 4.2%
CN1CCN(C(=O)c2ccccc2NC(=O)c2cccs2)CC1 | 1.3% | 2.2% | -0.4%
CC(C)N(C(=O)CSc1nn2c(=O)c(C(C)(C)C)nnc2s1)c1ccccc1 | -6.1% | -5.4% | 19.2%
CCN(C(=O)CSc1nnc(C)n1Cc1ccccc1)C1CCS(=O)(=O)C1 (stereo not given) | nt | 0.2% | nt
COc1ccc(OC)c(NC(=O)CN(c2ccc(C)cc2)S(=O)(=O)c2c(C)n[nH]c2C)c1 | nt | 14.9% | nt
COc1ccc(Cc2nnc(NC(=O)c3cc(OC)cc(OC)c3)s2)cc1 | nt | 6.8% | nt
Cc1nn(-c2nnc(NCc3ccccc3)nn2)c(C)c1Br | 12.6µM* | -36.2% | ?
O=C(NCCc1cccc(Cl)c1)c1ccc(Cl)c([N+](=O)[O-])c1 | -5.5% | -39.7% | -17.9%
O=C(CCCN1C(=O)/C(=C/c2ccc(F)cc2)SC1=S)NCCCn1ccnc1 | nt | 3.1% | nt
COc1ccc2c(c1)c(C(=O)CN1CCC(C(N)=O)CC1)c(C)n2C | -2.1% | 2.8% | 1.5%
COc1cc2c(cc1NC(=O)c1cccc([N+](=O)[O-])c1)oc1ccccc12 | -1.3% | 7.2% | 15.8µM*
O=[N+]([O-])c1cc(C(F)(F)F)ccc1N1CCN(S(=O)(=O)c2ccc3ccccc3c2)CC1 | 0.3% | 25.2% | 25.1µM*
CCSc1nnc(-c2sc3nnc(-c4ccccc4)c(-c4ccccc4)c3c2N)o1 | 1.5% | 29.1% | ?
O=C(COC(=O)CNC(=O)c1ccc(Cl)cc1)Nc1ccc(Cl)cc1C(F)(F)F | 8.91µM* | 5.1% | 6.31µM*
Cc1cc(C)cc(NC(=O)CCN2C(=O)c3ccccc3Sc3ncccc32)c1 | -1.1% | nt | 3.9%
CC(C)c1ccc(NC(=O)C2CCCN(S(=O)(=O)c3cccc4nonc34)C2)cc1 (stereo not given) | 0.5% | nt | 2.3%
COc1cc(C2C=C(C34CC5CC(CC(C5)C3)C4)NC(=S)N2)cc(OC)c1OC (stereo not given) | 1.2% | 6.7% | ?
O=C(CSc1nnc(C2CC2)n1Cc1ccccc1)c1cc2ccccc2o1 | -3.9% | 7.6% | 15.8µM*
COC(=O)c1c(C)oc2ccc(N(C(=O)c3ccncc3)S(=O)(=O)c3cc(C)c(C)cc3C)cc12 | -5.6% | nt | 2.0%
COC(=O)c1cc(C(=O)Nn2cnnc2)cc([N+](=O)[O-])c1 | nt | 18.6% | nt
COc1ccc(S(=O)(=O)NCCCO)cc1-c1nnc2c3ccccc3c(C)nn12 | 2.8% | nt | 16.2%
CN1C(=O)C(CC(=O)O)S/C1=N\N=C\c1ccc(O)cc1O (stereo not given) | nt | 7.1% | nt
Cc1ccc(C)c2[nH]c(=O)c(CCNC(=O)C(C)C)cc12 | 0.6% | 5.4% | -8.5%
COc1ccc(-c2nc(CS(=O)(=O)CC(=O)NC3CCCCC3C)c(C)o2)cc1 (stereo not given) | nt | 9.4% | nt
SMILES | Cruzain Triton | NS1 inh | Cruzain noTriton
COc1ccccc1-c1cn(S(=O)(=O)c2ccc(C)cc2)nc1N | -3.4% | -20.9% | 10µM*
CCn1nccc1C(=O)Nc1cccc(C)c1C | nt | 1.1% | nt
Cc1ccc(OCc2nc(-c3ccc(-n4cccc4)cc3)no2)cc1C | 4.3% | 13.0% | 25.1µM*
CCc1ccc(N2Cc3ccccc3C2)cc1 | nt | 5.6% | nt
CC1CCc2c(sc(NC(=O)Cn3nc(C(F)(F)F)c4c3CCCCC4)c2C#N)C1 (stereo not given) | 1.6% | -2.7% | 20µM*
COc1ccccc1OCC(=O)Nc1cc(-c2ccc(C)cc2)no1 | -8.1% | nt | -6.5%
C/C(=N\Nc1ccc(C(F)(F)F)cc1[N+](=O)[O-])C(C)C | -5.4% | -9.7% | -4.6%
COC[C@@H](O)[C@@H](OC)[C@H](OC)[C@H](Cc1c(OC)cc(OC)cc1OC)OC | 0.7% | nt | -9.3%
CCc1ccc(NC(=O)/C(C#N)=C/c2ccncc2)cc1 | nt | 6.4% | nt
COc1ccccc1Cn1c(=O)c2ccccc2n2c(Sc3ncnc4sccc34)nnc12 | -1.1% | -51.5% | 15.8µM*
COc1ccccc1N1CCN(CCCCN2C(=O)c3ccccc3C2=O)CC1 | 8.2% | ? | ?
CCOc1ccc(CNC(=S)N/N=C/c2cccnc2)cc1 | -6.4% | 6.0% | -1.0%
COc1ccc(NC(=O)C2=C(C)Nc3nc(SCc4ccccc4C)nn3C2c2cc(OC)c(O)c(OC)c2)cc1 (stereo not given) | -4.5% | nt | 10µM*
CC1=C(C(=O)Nc2ccccc2C)C(c2cccs2)n2nc(SCc3ccccc3)nc2N1 (stereo not given) | -0.7% | nt | 25.1µM*
O=C(NCCc1nc2ccccc2[nH]1)c1ccco1 | -24.1% | 0.0% | 12.6µM*
O=c1c2ccccc2c(C=Nc2ccc(O)cc2)c(O)n1Cc1ccccc1 | nt | 0.3% | nt
COc1cccc(CC2(CO)CCN(Cc3cn(C)nc3C)CC2)c1 | nt | 4.6% | nt
C/C1=C2N=C(/C=C3N=C(/C(C)=C4\[N-]C(C)(C5N=C1C(C)(CCC(=O)NCC(C)OP(=O)([O-])O[C@H]1C(O)C(n6cnc7cc(C)c(C)cc76)O[C@@H]1CO)C5CC(N)=O)C(C)(CC(N)=O)C4CCC(N)=O)C(C)(CC(N)=O)C\3CCC(N)=O)C(C)(C)C/2CCC(N)=O.[CH2-]C1OC(n2cnc3c(N)ncnc32)C(O)C1O.[Co] (stereo not given in full) | 10µM* | nt | 12.6µM*
Cc1ccc(C)c(CNC(=O)CCn2cccn2)c1 | 0.3% | nt | 15.8%
Cc1sc(NC(=O)c2cccc([N+](=O)[O-])c2)c(C(N)=O)c1-c1ccc(C(C)(C)C)cc1 | 3.9% | 2.9% | 12.6µM*
O=C(Nc1ccc(NC(=O)c2cccs2)cc1)c1ccc(Br)o1 | 5.4% | -4.0% | 25.1µM*
CCOc1cc(S(=O)(=O)NC2CC(C)(C)NC(C)(C)C2)ccc1Cl | nt | -2.2% | nt
Oc1ccc(C2=NNC(=NCc3ccc4c(c3)OCO4)SC2)c(O)c1 | -13.4% | 16.4% | ?
Cc1ccc(C)c(CN2C(=O)c3ccccc3S(=O)(=O)c3ccc(C(=O)Nc4ccccc4C(F)(F)F)cc32)c1 | -5.2% | nt | ?
COC(=O)c1sc2nc(SCc3ccccc3C#N)n(N)c(=O)c2c1C | -8.0% | 18.8% | 31.6µM*
SMILES | Cruzain Triton | NS1 inh | Cruzain noTriton
CN(C)c1ccc(NC(=O)CSc2nc3ccccc3c(=O)n2C2CCCCC2)cc1 | -0.6% | ? | 12.6µM*
CCNc1ccc(C(=O)OCC(=O)N2CCCC2)cc1[N+](=O)[O-] | nt | 6.7% | nt
O=C(Cn1c(O)c(/C=C2\C=Nc3ccccc32)sc1=O)Nc1ccc2c(c1)OCO2 | -0.2% | -2.9% | 5.01µM*
COc1ccc(C(=O)Cn2cnc3ccccc3c2=O)cc1 | nt | -44.3% | nt
CCOc1cccc(OCCCCn2cnc3ccccc3c2=O)c1 | nt | -5.7% | nt
Cc1oc(/N=C/c2ccccc2O)c(C#N)c1C | 1.7% | 5.6% | 3.4%
CCOC(=O)c1c(C)[nH]c(C(=O)CSc2nnc(Nc3ccccc3F)s2)c1C | -4.3% | ? | 12.6µM*
N/C(COc1ccc(Cl)cc1Cl)=N\O | nt | 3.8% | nt
Cn1c(=O)[nH]c(=O)c2c1nc(NCCCn1ccnc1)n2Cc1ccc(F)cc1 | -1.0% | 1.5% | -1.1%
Cc1ccc(-c2cc(C(=O)N/N=C/c3c[nH]c4ccccc34)[nH]n2)cc1 | -16.0% | -0.8% | 5.0%
C=CCOC(=O)C1=C(C)NC(SCC(=O)Nc2ccccc2)=C(C#N)C1c1ccco1 (stereo not given) | -6.1% | ? | -21.2%
COc1ccc(CN2CCN(Cc3nc4ccccc4s3)CC2CCO)c(C)c1C (stereo not given) | nt | 4.9% | nt
Cc1ccccc1Nc1nc(-c2sc(NC(=O)c3ccc([N+](=O)[O-])cc3)nc2C)cs1 | 6.4% | 6.0% | 10µM*

High-throughput results as filed in PubChem BioAssay.
